Experimental findings from ChEMBL document CHEMBL4808148, “HDAC6 screening dataset using tau-based substrate in an enzymatic assay yields selective inhibitors and activators” (2021) are described below.

Assay [1] concerns the target T1, Protein deacetylase HDAC6 (Homo sapiens) (UniProt Q9UBN7).
T1 sequence (whole entry): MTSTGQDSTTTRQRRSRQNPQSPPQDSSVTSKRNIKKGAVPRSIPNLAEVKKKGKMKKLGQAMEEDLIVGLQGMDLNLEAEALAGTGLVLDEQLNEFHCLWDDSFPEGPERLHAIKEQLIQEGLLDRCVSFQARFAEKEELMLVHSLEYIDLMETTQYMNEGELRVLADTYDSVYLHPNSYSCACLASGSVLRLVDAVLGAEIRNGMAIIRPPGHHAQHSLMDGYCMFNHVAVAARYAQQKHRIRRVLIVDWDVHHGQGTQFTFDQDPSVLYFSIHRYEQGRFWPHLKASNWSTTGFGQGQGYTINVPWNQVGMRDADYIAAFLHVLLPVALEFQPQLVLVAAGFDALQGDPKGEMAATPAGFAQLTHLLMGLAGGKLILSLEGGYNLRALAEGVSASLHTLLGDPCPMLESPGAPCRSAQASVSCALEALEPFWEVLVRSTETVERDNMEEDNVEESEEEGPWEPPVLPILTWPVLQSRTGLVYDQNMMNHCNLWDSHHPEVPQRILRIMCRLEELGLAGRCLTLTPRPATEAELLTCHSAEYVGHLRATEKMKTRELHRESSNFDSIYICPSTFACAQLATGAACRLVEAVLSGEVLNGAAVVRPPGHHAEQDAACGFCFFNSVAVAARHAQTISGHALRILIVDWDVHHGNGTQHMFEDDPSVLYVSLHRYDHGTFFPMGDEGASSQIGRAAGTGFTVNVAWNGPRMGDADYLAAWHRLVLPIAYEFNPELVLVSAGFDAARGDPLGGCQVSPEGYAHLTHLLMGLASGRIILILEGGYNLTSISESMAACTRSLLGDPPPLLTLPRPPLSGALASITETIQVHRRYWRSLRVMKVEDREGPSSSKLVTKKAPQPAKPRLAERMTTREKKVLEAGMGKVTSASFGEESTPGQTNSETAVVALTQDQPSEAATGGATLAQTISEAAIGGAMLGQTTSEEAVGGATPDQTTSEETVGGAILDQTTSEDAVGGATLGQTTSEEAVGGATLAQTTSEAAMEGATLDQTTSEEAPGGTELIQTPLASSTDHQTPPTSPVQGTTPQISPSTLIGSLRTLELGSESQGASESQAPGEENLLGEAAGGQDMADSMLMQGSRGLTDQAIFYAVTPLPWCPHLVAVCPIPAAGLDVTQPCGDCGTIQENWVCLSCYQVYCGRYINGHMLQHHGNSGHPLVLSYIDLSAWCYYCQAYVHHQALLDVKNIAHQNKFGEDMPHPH
The following applies: at 10 µM.

In assay [2] the target is Protein deacetylase HDAC6 (Homo sapiens) (UniProt Q9UBN7). The conditions noted are these: at 10 µM. This is another data set of the same source.

Values joined by “and” are separate entries in the source; they are usually repeats but may differ in a detail not shown here. Equal entries are not always repeated. Out of some 5,600 compounds screened, about 150 (2.7%) showed an effect of 50% or more. This excerpt belongs to a sample that is enriched for strong results. Starred links: 1 amine or outer side, 2 acyl side, 3 side chain; linkers in the order of their positions; H or OH if unused. Positions of bridges follow the written chain, without caps; N, C: chain ends. Non-standard residues stand in square brackets, D forms with d. Residues, ends and D or L forms follow the SMILES beside them. ξ: configuration not given here. *: point of attachment. hTyr(3S-OH,4S-OH,3'-OSO3H) = N[C@H](C(=O)O)[C@H](O)[C@@H](O)c1ccc(O)c(OS(=O)(=O)O)c1; Orn(4R-OH,5R-OH) = O=C([C@H](C[C@@H](O)[C@@H](O)N[*:3])N[*:1])[*:2]; Pro(3S-OH,4S-Me) = C[C@H]1CN[C@H](C(=O)O)[C@H]1O; X1 = CCCCCOc1ccc(-c2cc(-c3ccc(C(=O)*)cc3)no2)cc1; Gln(3R-OH) = NC(=O)C[C@@H](O)[C@H](N)C(=O)O; Hyp = O=C(O)[C@@H]1C[C@@H](O)CN1; ξThr(3R) = C[C@@H](O)C(N)C(=O)O

On to `CCCCCOc1ccc(-c2cc(-c3ccc(C(=O)N[C@H]4C[C@@H](O)[C@@H](O)NC(=O)[C@@H]5[C@@H](O)[C@@H](C)CN5C(=O)[C@H]([C@H](O)CC(N)=O)NC(=O)[C@H]([C@H](O)[C@@H](O)c5ccc(O)c(OS(=O)(=O)O)c5)NC(=O)[C@@H]5C[C@@H](O)CN5C(=O)C([C@@H](C)O)NC4=O)cc3)no2)cc1` (stereo partly drawn) (X1-[Orn(4R-OH,5R-OH)][ξThr(3R)][Hyp][hTyr(3S-OH,4S-OH,3'-OSO3H)][Gln(3R-OH)][Pro(3S-OH,4S-Me)]; lactam 1-C), for which, in assay [1], the inhibition was 4.51%.

For the molecule `O=C(/C=C/c1cccc(F)c1)NC1CC1`, in assay [1], the inhibition came to 8.47%.

As to `N=C(Nc1ccccc1)c1cccs1`, the inhibition in assay [1] turned out to be 14.8%.

For the molecule `CCCCCCCCC(=O)NCc1ccc(O)c(OC)c1`, in assay [1], the inhibition was 58.8%.

On to `CS(=O)(=O)OC[C@H](O)[C@@H](O)COS(C)(=O)=O`, for which the inhibition in assay [1] was 2%.

On to “gallium-triquinolin-8-olate, CHEMBL4303465”, for which the inhibition in assay [2] stood at 8.35%.

Regarding `CC(C)c1ccc(C(=O)c2cccs2)c(SCCCCCCCCN(C)C)n1`, the inhibition in assay [1] was 3.78%.

For the molecule `O=C(O)c1ccccc1C(=O)Nc1ccc(-c2ccccc2)cc1`, in assay [1], the inhibition turned out to be 54.2%.

Regarding `C[C@H]1NC(=O)NC1=O`, the inhibition in assay [1] was 0.16%.

On to `CCCCCCCCC(=O)N[C@H](CN1CCCC1)[C@H](O)c1ccc2c(c1)OCCO2`, for which the inhibition in assay [1] amounted to 6.86%.

For the molecule `CC(=O)OCC1=C(C(=O)O)N2C(=O)[C@@H](NC(=O)CS/C(=N/C(C)C)NC(C)C)[C@H]2SC1`, in assay [1], the inhibition was -0.21%.

Consider `O=c1c2ccccc2[se]n1-c1ccccc1`, for which the inhibition in assay [1] came out at 52.4%.

Regarding `CC(C)c1c2cc(-c3ccnc(N[C@H]4CC[C@H](NC5CCOCC5)CC4)n3)ccc2nn1C`, in assay [1], the inhibition worked out at 1.08%.

Take `Cc1cn2c(N)c(Cl)cc(C(=O)NCC3CCN(CC(C)C)CC3)c2n1`: the inhibition in assay [1] was found to be 4.88%.

Regarding `Cc1c(Cl)cccc1S(=O)(=O)Nc1nc(CC(=O)N2CCN(C)CC2)cs1`, in assay [1], the inhibition came out at 4.81%.

Regarding GADOTERIDOL, CHEMBL1200593, in assay [2], the inhibition is -0.37%.

With Miriplatin, CHEMBL4303713, the inhibition in assay [2] was -1.16%.

For the molecule PHENYLMERCURIC ACETATE, CHEMBL1333953, the inhibition in assay [2] stood at 62%.

With `O=C(OCC(COC(=O)c1cccnc1)(COC(=O)c1cccnc1)COC(=O)c1cccnc1)c1cccnc1`, in assay [1], the inhibition was -1.03%.

On to `C[C@]12CC[C@@H](O)C[C@@H]1CC[C@@H]1[C@@H]2CC[C@]2(C)C(c3ccccc3)=CC[C@@H]12`, for which the inhibition in assay [1] was -2.46%.

As to `CN1CCN(c2ccc3[nH]c(-c4ccc5[nH]c(-c6ccc(O)cc6)nc5c4)nc3c2)CC1`, the inhibition in assay [1] is 5.09%.

For the molecule `O=C(Nc1cc(C(F)(F)F)ccc1O)Nc1cc(C(F)(F)F)ccc1O`, the inhibition in assay [1] was 0.26%.

Regarding `C=CC(C)(O)CC[C@@H]1[C@@]2(C)CCCC(C)(C)C2CC[C@@]1(C)O` (some centres undefined), the inhibition in assay [1] came out at -4.8%.

Take `O=C(NN1C(=O)[C@@H]2[C@@H]3C=C[C@@H]([C@H]4C[C@@H]34)[C@@H]2C1=O)c1ccc(C(F)(F)F)cc1`: in assay [1], the inhibition was 3.03%.

Regarding `COc1cc(CNC(=O)CCCC/C=C/C(C)C)ccc1O`, the inhibition in assay [1] came to -2.58%.

Take `N#Cc1cc(-c2n[nH]c(-c3ccncc3)n2)ccn1`: the inhibition in assay [1] was found to be 61.8%.

For the molecule `CCC(=O)NO`, the inhibition in assay [1] was 44.5%.

In the case of `CC(=O)NS(=O)(=O)c1ccc(NC(=O)c2ccccc2C(=O)O)cc1`, in assay [1], the inhibition was -6.68%.

In the case of `O=C(CC1CC(c2ccc(F)cc2F)=NO1)N1CCOCC1` (racemic), in assay [1], the inhibition was 64.3%.

With `O=C1NC(=S)NC(=O)C1C(=O)Nc1ccccc1`, the inhibition in assay [1] is 95%.

For `COc1ccccc1OC(=O)c1ccccc1OC(C)=O`, in assay [1], the inhibition was determined as -4.29%.

For the molecule `CC(=O)SCCC(=O)N1C(C)CCCC1C(=O)O` (centres undefined), the inhibition in assay [1] turned out to be 7.82%.

For `COc1ccc(-c2cnc3c(-c4cccc5ncccc45)cnn3c2)cc1`, the inhibition in assay [1] was -5.32% and -3.01%.

For `c1ccc(-c2cnn3cc(-c4ccc(OCCN5CCOCC5)cc4)cnc23)cc1`, in assay [1], the inhibition worked out at 78.4%.

As to `COCCOc1cnc2ccn([C@H](C)c3nnc4c(F)cc(-c5cnn(C)c5)cn34)c(=O)c2c1`, the inhibition in assay [1] is -3.49%.

For `CC(C)(S)C(=O)N[C@@H](CS)C(=O)O`, the inhibition in assay [1] is 6.63%.

Regarding `O=C1C[C@@]2(C(=O)N1)C(=O)N(Cc1ccc(Br)cc1F)C(=O)c1cccn12`, the inhibition in assay [1] came to -2.35%.

Consider `CCC1OC(=O)CC(O)C(C)C(OC2OC(C)CC(N(C)C)C2O)C(CC=O)CC(C)C(=O)/C=C/C2(C)OC2C1C` (centres undefined), for which the inhibition in assay [1] is 10.6%.

In the case of `O=C(CNC(=O)c1ccc(Cl)cc1)NO`, in assay [1], the inhibition was 1.88%.

As to `C[C@H](N/C(=N/C#N)Nc1cccc2ncccc12)c1ccccc1`, in assay [1], the inhibition was -5.84%.

For the molecule `CN1[C@H]2C[C@H](OC(=O)[C@H](CO)c3ccccc3)C[C@@H]1[C@@H](O)C2` (racemic), in assay [1], the inhibition was 0.83%.

For `COc1cc(N2CCOCC2)ccc1Nc1ncc(Cl)c(Nc2ccccc2NS(C)(=O)=O)n1`, in assay [1], the inhibition is -0.93%.

With `COc1cc(-c2ccc(/N=N/c3ccc4c(S(=O)(=O)O)cc(S(=O)(=O)O)c(N)c4c3O)c(OC)c2)ccc1/N=N/c1ccc2c(S(=O)(=O)O)cc(S(=O)(=O)O)c(N)c2c1O`, the inhibition in assay [1] turned out to be 50.8%.

As to `CC(=O)Nc1ccc(OC(C)=O)cc1`, the inhibition in assay [1] came out at -1.45%.
